# Test results as given in the supplement of paper PMC10849652.
# About 7,900 targets were measured; listed, in parts, are those with a hit and a random draw of the rest. About 0.6% of all pairs of compound and target were hits. A number with no mark means an inactive call.
# Experiments:
# Assay in all cases: log2 fold change, soluble protein after heating vs DMSO (PISA); higher = thermal stabilisation; K562 cells, 10 uM, 30 min; active = over 0.2 and 3.5 SD of the protein, either way, in both replicates (recomputed)
# [1] = compound: C#Cc1cccc(Nc2ncnc3cc(OCCOC)c(OCCOC)cc23)c1 [erlotinib]
# In short: (§1)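 Quantification of soluble protein used TMTpro 16plex LC-MS/MS, with channel sums equalised. Samples were the supernatant after 21,000xg for 90 min of pooled aliquots from K562 cells (2×10^6 cells/mL) treated with 10 μM compound for 30 min, heated for 3 min over 48°C-58°C, and extracted in PBS with 0.5% NP-40 at 4°C. Values, from duplicates, describe thermal stability against control samples on a log2 fold-change scale.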
# [2] = compound: C/C(=N\NC(=O)C1=CC(=CC=C1)S(=O)(=O)N2CCOCC2)/C3=C(C=CC(=C3)Cl)O
# In short: as §1
# [3] = compound: C1=CC(=C(C=C1Cl)C2=NC3=NC=CN=C3C(=N2)NC4=CC=NC=C4)F
# In short: as §1
# [4] = compound: C1=CC(=CC=C1C2=NC3=C(N2)C=C(C=C3)C(=O)N)OC4=CC=C(C=C4)Cl
# In short: as §1
# [5] = compound: C1=CC2=C(C=CC(=C2)/C=C\3/C(=O)NC(=NCC4=CC=CS4)S3)N=C1
# In short: as §1
# [6] = compound: C1=CC2=NC=CN=C2C=C1/C=C/3\C(=O)NC(=O)S3
# In short: as §1
# [7] = compound: C1=CC=C(C=C1)C2=NC(=C(N2)C3=CC=NC=C3)C4=CC(=C(C=C4)Cl)O
# In short: as §1
# [8] = compound: C1=CC=C2C(=C1)C3=NNC4=CC=CC(=C43)C2=O
# In short: as §1
# [9] = compound: C1CCN(C1)C(=O)NC2=CC=CC(=C2)NC3=NC=C(C(=N3)NCCC4=CN=CN4)Br
# In short: as §1
# [10] = compound: C1CN(CCC1(CC2=CC=C(C=C2)Cl)N)C3=NC=NC4=C3C=CN4
# In short: as §1
# Sequence of UniProt Q6P1M0 (Q6P1M0 whole entry, looked up): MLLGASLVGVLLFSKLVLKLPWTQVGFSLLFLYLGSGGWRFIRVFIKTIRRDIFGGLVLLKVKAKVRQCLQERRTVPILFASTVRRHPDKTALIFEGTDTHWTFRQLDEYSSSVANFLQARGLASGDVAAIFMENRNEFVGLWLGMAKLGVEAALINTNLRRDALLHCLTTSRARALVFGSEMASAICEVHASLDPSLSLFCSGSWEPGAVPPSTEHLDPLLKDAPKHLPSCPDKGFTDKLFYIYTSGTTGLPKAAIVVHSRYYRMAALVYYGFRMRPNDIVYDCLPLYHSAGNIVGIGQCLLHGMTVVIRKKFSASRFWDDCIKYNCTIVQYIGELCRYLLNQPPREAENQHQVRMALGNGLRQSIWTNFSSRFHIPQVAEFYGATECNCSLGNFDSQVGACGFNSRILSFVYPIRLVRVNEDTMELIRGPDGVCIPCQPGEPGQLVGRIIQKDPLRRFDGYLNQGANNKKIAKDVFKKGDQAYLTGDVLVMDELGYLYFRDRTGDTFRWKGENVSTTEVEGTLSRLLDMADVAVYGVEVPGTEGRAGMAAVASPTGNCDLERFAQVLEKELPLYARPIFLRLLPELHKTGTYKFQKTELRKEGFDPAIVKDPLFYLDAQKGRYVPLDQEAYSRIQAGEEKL
# Sequence of UniProt Q9Y4R8 (Q9Y4R8 whole entry, looked up): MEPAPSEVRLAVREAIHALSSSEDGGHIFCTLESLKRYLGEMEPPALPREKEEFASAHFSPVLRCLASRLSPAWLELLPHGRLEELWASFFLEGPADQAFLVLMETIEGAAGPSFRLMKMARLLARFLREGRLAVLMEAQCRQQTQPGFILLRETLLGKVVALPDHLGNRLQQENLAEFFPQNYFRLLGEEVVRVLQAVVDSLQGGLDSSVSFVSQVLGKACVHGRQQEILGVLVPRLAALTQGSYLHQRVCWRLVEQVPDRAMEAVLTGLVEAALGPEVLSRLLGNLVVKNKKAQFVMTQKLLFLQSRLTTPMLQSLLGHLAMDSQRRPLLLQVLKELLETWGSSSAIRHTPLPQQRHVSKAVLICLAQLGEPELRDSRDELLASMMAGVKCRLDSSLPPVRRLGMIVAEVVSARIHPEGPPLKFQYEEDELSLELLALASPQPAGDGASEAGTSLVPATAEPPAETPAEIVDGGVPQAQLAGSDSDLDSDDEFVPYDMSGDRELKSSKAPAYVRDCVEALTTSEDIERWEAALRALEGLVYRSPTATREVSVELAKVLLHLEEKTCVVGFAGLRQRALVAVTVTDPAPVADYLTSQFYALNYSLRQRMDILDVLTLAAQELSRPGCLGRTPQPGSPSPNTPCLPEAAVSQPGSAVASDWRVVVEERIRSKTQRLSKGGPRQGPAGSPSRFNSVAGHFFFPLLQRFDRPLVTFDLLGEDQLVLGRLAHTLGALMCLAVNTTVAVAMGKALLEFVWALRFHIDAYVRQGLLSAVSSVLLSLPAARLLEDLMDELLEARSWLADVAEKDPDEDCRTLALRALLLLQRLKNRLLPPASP
# Sequence of UniProt Q08945 (Q08945 whole entry, looked up): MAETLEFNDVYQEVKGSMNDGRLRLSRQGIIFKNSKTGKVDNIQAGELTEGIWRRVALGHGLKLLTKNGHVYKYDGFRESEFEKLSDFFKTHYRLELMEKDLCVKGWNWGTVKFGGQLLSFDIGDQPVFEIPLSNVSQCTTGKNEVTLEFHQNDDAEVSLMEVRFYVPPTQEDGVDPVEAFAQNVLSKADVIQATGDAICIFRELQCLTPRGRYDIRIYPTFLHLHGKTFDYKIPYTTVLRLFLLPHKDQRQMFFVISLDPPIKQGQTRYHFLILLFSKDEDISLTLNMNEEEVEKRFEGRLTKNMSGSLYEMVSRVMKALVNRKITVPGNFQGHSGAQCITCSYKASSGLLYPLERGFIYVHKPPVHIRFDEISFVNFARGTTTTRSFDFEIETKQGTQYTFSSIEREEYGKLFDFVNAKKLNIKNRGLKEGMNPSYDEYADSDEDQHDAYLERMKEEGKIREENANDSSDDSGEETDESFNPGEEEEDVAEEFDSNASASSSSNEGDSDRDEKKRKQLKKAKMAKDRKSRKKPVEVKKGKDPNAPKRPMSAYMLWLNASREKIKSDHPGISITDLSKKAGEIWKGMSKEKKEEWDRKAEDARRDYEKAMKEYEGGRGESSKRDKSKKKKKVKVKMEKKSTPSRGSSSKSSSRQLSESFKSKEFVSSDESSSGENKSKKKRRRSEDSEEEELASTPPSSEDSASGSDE
# Sequence of UniProt P08240 (P08240 whole entry, looked up): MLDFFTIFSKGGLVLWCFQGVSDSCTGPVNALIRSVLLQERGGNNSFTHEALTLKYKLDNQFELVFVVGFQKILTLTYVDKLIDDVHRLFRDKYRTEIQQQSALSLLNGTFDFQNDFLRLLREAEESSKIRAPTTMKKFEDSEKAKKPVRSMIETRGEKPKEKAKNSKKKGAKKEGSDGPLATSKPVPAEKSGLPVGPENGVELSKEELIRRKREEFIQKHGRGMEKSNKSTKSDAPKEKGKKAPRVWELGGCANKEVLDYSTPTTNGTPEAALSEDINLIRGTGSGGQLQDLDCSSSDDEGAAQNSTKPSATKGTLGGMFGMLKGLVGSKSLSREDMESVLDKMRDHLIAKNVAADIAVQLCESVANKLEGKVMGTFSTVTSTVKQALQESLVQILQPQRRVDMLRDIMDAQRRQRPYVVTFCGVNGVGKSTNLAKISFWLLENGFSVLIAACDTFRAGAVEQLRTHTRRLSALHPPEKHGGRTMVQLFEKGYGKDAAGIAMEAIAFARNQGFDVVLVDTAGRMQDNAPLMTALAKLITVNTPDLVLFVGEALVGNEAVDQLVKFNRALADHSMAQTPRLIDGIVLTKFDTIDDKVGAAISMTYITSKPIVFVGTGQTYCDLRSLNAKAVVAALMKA
# Sequence of UniProt Q86VP1 (Q86VP1 whole entry, looked up): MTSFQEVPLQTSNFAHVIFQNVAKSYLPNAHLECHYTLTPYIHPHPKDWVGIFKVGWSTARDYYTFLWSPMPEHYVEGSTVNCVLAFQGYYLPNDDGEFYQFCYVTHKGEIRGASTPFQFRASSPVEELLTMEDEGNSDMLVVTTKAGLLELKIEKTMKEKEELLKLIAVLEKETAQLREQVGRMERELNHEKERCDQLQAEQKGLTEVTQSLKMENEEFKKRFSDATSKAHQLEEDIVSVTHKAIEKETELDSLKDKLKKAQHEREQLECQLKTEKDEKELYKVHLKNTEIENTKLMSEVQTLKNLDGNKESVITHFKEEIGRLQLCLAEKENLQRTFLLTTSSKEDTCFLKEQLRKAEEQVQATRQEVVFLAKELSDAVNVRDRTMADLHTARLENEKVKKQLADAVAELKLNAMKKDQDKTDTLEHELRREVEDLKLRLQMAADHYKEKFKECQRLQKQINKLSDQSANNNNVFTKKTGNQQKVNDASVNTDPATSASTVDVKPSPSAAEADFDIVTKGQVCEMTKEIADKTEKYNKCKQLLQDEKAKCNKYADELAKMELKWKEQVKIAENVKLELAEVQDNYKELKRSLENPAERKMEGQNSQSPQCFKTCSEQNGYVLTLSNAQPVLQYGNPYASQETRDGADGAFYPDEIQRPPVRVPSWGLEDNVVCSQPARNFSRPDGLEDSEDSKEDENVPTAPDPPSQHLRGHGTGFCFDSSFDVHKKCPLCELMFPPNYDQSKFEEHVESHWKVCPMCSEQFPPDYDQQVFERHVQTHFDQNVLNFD
# Sequence of UniProt Q13573 (Q13573 whole entry, looked up): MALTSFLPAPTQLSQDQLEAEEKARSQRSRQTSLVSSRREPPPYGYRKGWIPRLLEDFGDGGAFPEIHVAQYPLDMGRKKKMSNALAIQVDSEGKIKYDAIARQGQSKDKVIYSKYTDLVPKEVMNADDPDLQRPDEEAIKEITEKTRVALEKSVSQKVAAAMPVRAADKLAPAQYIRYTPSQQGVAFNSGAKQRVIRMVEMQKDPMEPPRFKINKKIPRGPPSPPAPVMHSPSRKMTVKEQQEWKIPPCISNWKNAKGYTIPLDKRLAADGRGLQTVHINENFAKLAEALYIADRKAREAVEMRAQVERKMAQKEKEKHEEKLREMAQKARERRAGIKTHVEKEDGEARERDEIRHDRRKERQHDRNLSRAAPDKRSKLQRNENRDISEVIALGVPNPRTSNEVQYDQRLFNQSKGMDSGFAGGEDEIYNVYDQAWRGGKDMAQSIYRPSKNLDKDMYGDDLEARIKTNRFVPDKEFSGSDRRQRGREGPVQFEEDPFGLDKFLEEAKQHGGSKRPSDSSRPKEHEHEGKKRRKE
# Sequence of UniProt Q8N5G0 (Q8N5G0 whole entry, looked up): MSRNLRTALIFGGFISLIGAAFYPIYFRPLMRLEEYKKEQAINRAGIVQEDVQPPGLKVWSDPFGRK
# Sequence of UniProt Q9UBP0 (Q9UBP0 whole entry, looked up): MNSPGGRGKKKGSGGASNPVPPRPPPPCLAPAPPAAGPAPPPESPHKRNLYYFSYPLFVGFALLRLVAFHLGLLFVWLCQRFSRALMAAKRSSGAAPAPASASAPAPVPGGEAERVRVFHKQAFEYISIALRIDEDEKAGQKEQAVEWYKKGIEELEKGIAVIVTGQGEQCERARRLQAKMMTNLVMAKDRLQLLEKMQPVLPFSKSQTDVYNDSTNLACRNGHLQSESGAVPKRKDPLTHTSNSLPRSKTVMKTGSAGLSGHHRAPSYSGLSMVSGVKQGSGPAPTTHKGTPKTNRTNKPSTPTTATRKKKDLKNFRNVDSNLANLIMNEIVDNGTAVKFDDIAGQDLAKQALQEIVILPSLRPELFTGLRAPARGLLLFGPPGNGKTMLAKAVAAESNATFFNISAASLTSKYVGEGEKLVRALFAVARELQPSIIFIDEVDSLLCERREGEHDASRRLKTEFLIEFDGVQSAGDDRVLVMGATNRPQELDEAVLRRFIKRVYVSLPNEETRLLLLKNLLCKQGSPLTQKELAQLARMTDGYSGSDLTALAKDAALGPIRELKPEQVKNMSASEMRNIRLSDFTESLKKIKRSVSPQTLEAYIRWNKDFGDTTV
Target,log2 fold change [1],log2 fold change [2],log2 fold change [3],log2 fold change [4],log2 fold change [5],log2 fold change [6],log2 fold change [7],log2 fold change [8],log2 fold change [9],log2 fold change [10]
STAT5A (UniProt P42229),0.033,0.173,0.035,0.048,0.083,0.01,0.06,-0.026,-0.077,-0.028
SLC6A6 (UniProt P31641),0.001,0.013,0.123,-0.005,0.003,0.055,0.007,-0.054,0.087,0.083
STK4 (UniProt Q13043),-0.017,0,-0.02,0.003,0.04,-0.02,-0.009,-0.208 (active),-0.025,0.025
SNW1 (UniProt Q13573),-0.047,-0.028,-0.029,0.036,-0.015,0.045,-0.051,-0.001,0.001,0.002
TDP1 (UniProt Q9NUW8),0.141,–,–,–,–,–,–,–,–,–
TAMM41 isoform 3 (UniProt Q96BW9),0.047,0.03,0.058,-0.007,0.061,0.009,0.045,0.007,-0.007,0.056
STAT5B (UniProt P51692),0.027,-0.148,0.035,0.071,0.028,-0.013,-0.007,-0.061,-0.077,-0.013
THADA (UniProt Q6YHU6),0.039,0.068,0.03,0.035,0.071,0.007,0.029,-0.002,-0.011,-0.006
TELO2 (UniProt Q9Y4R8),0.043,0.102,-0.185,-0.031,-0.039,0.019,-0.037,0.053,0.046,-0.076
SMIM20 isoform 2 (UniProt Q8N5G0),-0.039,-0.111,0.427 (active),0.054,-0.088,0.088,0.023,-0.051,-0.016,-0.06
SPAST (UniProt Q9UBP0),0.139,0.129,0.032,-0.046,0.06,0.028,0.007,0.064,-0.048,-0.004
TBRG4 (UniProt Q969Z0),0.072,0.18,0.046,-0.154,0.063,-0.056,0.056,-0.201,-0.07,-0.036
SSRP1 (UniProt Q08945),-0.018,0.143,0.005,0.014,0.029,0.022,-0.016,-0.029,-0.052,0.009
SLC27A4 (UniProt Q6P1M0),0.039,0.013,-0.023,0.032,0.082,-0.02,0.002,0.061,-0.017,0.062
TAX1BP1 (UniProt Q86VP1),-0.079,-0.005,0.007,0.044,0.035,0.037,-0.044,-0.006,-0.015,-0.027
SRPRA (UniProt P08240),-0.01,0.061,0.073,0.007,0.054,-0.048,0.063,0.003,0.001,0.006
